Hits are enriched below; roughly 1.9% of the tested compounds scored in any of these assays.
eIF4E-4G inh: eIF4E–eIF4G protein interaction inhibitors, primary screen, biochemical, uHTS, TR-FRET, eIF4GI fragment | Eukaryotic translation initiation factor 4E (Mus musculus) + Eukaryotic translation … | TR-FRET eIF4E-eIF4GI(517-606) binding, 2 h | 0.37% of 220,000 active | inhibition, % at 21.7 µM;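 active = inhibition above about 30%, limit read from the data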;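 note: 0% = full FRET control wells and 100% = background wells lacking eIF4GI fragment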
PABP polyA inh: PABP poly(A) RNA binding inhibitors, primary screen, biochemical, fluorescence polarization, uHTS; 1% of 290,000 active; calls only at 35 µM; Polyadenylate-binding protein 1 (Homo sapiens), P11940;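 note: calls also rest on retests at 20 µM and on dose response follow-up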
Target sequence (P11940 whole entry, looked up): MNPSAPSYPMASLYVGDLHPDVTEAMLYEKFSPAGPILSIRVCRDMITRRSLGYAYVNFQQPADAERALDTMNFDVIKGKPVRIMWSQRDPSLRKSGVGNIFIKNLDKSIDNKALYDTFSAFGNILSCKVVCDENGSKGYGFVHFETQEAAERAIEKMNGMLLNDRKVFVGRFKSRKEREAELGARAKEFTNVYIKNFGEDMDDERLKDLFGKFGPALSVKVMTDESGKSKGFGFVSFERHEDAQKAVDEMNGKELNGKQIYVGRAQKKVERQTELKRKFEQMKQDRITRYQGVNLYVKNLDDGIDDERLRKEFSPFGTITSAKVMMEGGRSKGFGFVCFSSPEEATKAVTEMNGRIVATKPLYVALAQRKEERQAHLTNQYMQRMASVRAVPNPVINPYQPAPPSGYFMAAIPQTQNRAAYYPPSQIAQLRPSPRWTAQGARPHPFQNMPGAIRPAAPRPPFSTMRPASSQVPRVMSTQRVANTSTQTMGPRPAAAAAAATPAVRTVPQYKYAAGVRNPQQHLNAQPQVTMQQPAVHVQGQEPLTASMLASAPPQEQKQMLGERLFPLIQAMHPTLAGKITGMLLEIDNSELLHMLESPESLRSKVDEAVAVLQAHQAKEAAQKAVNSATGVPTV
14-3-3 Bad inh: inhibitors of 14-3-3 zeta/Bad binding, primary screen, biochemical, TR-FRET, bovine 14-3-3 zeta | TR-FRET 14-3-3zeta/Dy647-pBad peptide displacement, 1 h | 0.71% of 220,000 active | inhibition, % at 21.7 µM | AID 781, 2007;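 active = inhibition above about 70%, limit read from the data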;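 note: 0% = full 14-3-3 plus peptide FRET controls and 100% = background without 14-3-3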
eIF4H inh: human eIF4H binding inhibitors, primary screen, translation initiation inhibitor project, biochemical, uHTS, fluorescence polarization; Eukaryotic translation initiation factor 4H (Homo sapiens), Q15056; eIF4H fluorescence polarization binding assay; inhibition, % at 35 µM; 0.94% of 290,000 active; AID 2012, 2009;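 note: calls also rest on retests at 20 µM and on dose response follow-up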
MLLE-PAM2 inh: inhibitors of PABP1 MLLE–PAM2 peptide binding, primary screen, biochemical, fluorescence polarization, FITC-PAM2, GST-MLLE. 0.36% of 360,000 active. AID 588489, 2011. inhibition, % at 20 µM; in the data active = inhibition above about 35%, passing the limit was not always enough;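 note: plate controls were DMSO wells with GST-MLLE for no effect and wells lacking GST-MLLE protein for full effect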
Active calls of the source: *; i = inactive; ? = inconclusive; . = no result given; + = active, no number; [ ] = dose if it differs, or a comment. Unless noted, the rule behind the calls is not given here.

SMILES	eIF4E-4G inh	PABP polyA inh	14-3-3 Bad inh	eIF4H inh	MLLE-PAM2 inh
NC(=O)CC(NC(=O)Cc1cccc2ccccc12)c1ccc(NCCOc2ccccc2)c([N+](=O)[O-])c1 (centres undefined)	-2	i	8	-7	-18
COc1cc(C)ccc1S(=O)(=O)NC(=O)C1(C)CCN1C(=O)C1(c2ccc(Cl)cc2)CCC1 (centres undefined)	.	.	.	.	8
CN(C)CCCNc1c2c(nc3ccccc13)CCC2	.	+	.	42	18
Cc1cc(=O)oc2cc(OCC(=O)c3ccc4c(c3)NC(=O)CO4)ccc12	13	i	71*	26	-32
CCn1c2ccccc2c2nc3cc(S(=O)(=O)N4CCOCC4)ccc3nc21	48*	i	33	-3	31
CCOc1ccc(-n2c(-c3ccco3)n[nH]c2=S)cc1	34*[fluorescence artefact?]	i	8	-4	-1
Cc1cc(NC(=O)COc2cccc3cccnc23)no1	-1	i	0	18	.
O=c1[nH]c(CSc2nc(-c3ccc(F)cc3)cs2)nc2ccccc12	-1	i	-8	-6	-11
COc1ccc(OCC(=O)NC(=S)Nc2ccc(S(=O)(=O)Nc3cc(OC)nc(OC)n3)cc2)cc1	14	i	-1	-4	49*
C1=CC2CC1CC2CN1CCN(c2ccccc2)CC1 (centres undefined)	0	i	75*	-6	-2
N#CC1=C(N)C(C#N)(C#N)C(c2cccnc2)C2CCCC=C12 (centres undefined)	-17	i	-1	120*	.
O=C(O)C(Cc1ccccc1)N1C(=O)/C(=C/C=C/c2ccco2)SC1=S (centres undefined)	53*	+	95*	85*	-41
Cc1c(Cl)cnc(NC(=O)COC(=O)c2ccc3ncsc3c2)c1Cl	5	i	70*	30	10
COc1ccc(NC(=O)COC(=O)CCNS(=O)(=O)c2ccccc2)cc1OC	0	+	-10	+	-19
COc1ccc(OCC(O)CN2CCN(Cc3ccc4c(c3)OCO4)CC2)cc1 (centres undefined)	-1	i	-14	-13	13
Cc1ccc(S(=O)(=O)N(C)c2ccc(C(=O)Nc3c(C)n(C)n(-c4ccccc4)c3=O)cc2)cc1	1	i	-5	10	-10
O=C1OCCC1=COCCCCCCOC=C1CCOC1=O	.	.	.	.	9
COc1ccc(-n2c(C)cc(C(=O)CSc3nn4c(=O)c(C(C)(C)C)nnc4s3)c2C)cc1	2	i	1	6	-46
CN1CC=C2C(C#N)=C(N)C(C#N)(C#N)C(c3ccsc3)C2C1 (centres undefined)	7	?	-3	?	122
CCCCn1c(N)c(C(=S)NC(=O)CC(C)C)c(=O)n(C)c1=O	2	i	14	6	41*
O=C(/C=C1\NC2(CCCC2)Cc2ccccc21)N1CCOCC1	-2	i	-35	0	21
COc1ccccc1N(C)S(=O)(=O)c1ccc(C(=O)N2CCCc3ccccc32)cc1	.	i	.	-7	17
NS(=O)(=O)c1ccc(N=Nc2c[nH]c(=O)c(O)c2)cc1	7	+	1	54*	102
COCCN(Cc1ccc(OC)cc1)c1c(C)nc2ccc(C(=O)NCCc3c[nH]c4ccccc34)cn12	.	.	.	.	1
Cc1ccc(S(=O)(=O)N2CCOCC2)cc1C(=O)N1C(=O)c2cccc(N)c2C1=O	-19	+	-10	57*	10
SMILES	eIF4E-4G inh	PABP polyA inh	14-3-3 Bad inh	eIF4H inh	MLLE-PAM2 inh
COC(=O)c1ccc(N2NC(=O)/C(=C/c3ccc(-c4ccc(Cl)c(C(=O)O)c4)o3)C2=O)cc1	11	+	-12	71*	-14
CC1CCCCN1C(=O)COC(=O)/C=C/c1ccc2ccccc2n1 (centres undefined)	-2	i	1	-4	-15
CCCCC(=Nc1ccc(N)cc1)C1=C(O)C(C(=O)OC)C(C)(C)CC1=O (centres undefined)	1	+	-1	42*	8
Cc1cc(C)c2c(N)c(C(=O)c3ccc(Cl)c(Cl)c3)sc2n1	16	i	82*	-15	-30
CCN(CC)CCN1C(=O)C(=O)/C(=C(/O)c2ccc(Cl)cc2)C1c1ccncc1 (centres undefined)	1	i	5	7	2
COC(=O)CCN1CCC2CC1c1cc(N3CCCCC3)ccc12 (centres undefined)	.	.	.	.	-8
Cc1cc(O)ccc1N/C=C1\CCCC1=O	0	i	-12	81*	-20
COc1ccc(CN2C(=O)c3cccnc3C2O)cc1 (centres undefined)	7	i	87*	4	0
C[C@@H]1CN([C@@H](C)CO)S(=O)(=O)c2ccc(C#CC3CCCCC3)cc2O[C@@H]1CN(C)Cc1cccnc1	.	.	.	.	-17
O=C(CSc1ncnc2[nH]ncc12)Nc1nc(-c2ccc(F)c(F)c2)cs1	1	i	74*	-9	-2
CCN1C(=NCCc2cccs2)N[C@@H](c2cccs2)C(C(=O)OC)=C1C	.	+	.	0	-117
Cc1ccc(CNC(=O)CNS(=O)(=O)c2ccc3c(c2)C(C)(C)C(=O)N3C)cc1	.	i	.	-4	0
COc1ccccc1C(=O)NC(=S)N1CCc2ccccc21	-2	i	-6	-11	-12
COc1ccccc1NC(=O)C(=O)N/N=C/c1ccc([N+](=O)[O-])s1	-4	i	84*	57	2
COC(=O)C(Cc1cnc(Cl)s1)(C(=O)OC)c1ccccc1[N+](=O)[O-]	-3	i	6	0	-12
CSc1nc2nc3c(cn2n1)C(=O)CC(c1ccccc1)C3 (centres undefined)	1	+	7	48*	3
Cc1cc(OCC(=O)O)c2cccc(C)c2n1	10	i	77*	-6	-2
CN1CCN(CC(=O)NN(Cc2ccccc2)c2ccccc2)CC1	-6	i	25	9	14
c1ccc(CN(Cc2cccs2)C(c2cccs2)c2nnnn2C2CCCC2)cc1 (centres undefined)	-5	i	87*	0	7
NS(=O)(=O)c1ccc(Nc2nc3ccccc3nc2NS(=O)(=O)c2cccc([N+](=O)[O-])c2)cc1	-1	i	6	3	9
COCCn1nnnc1CN1CCN2CCCC2C1 (centres undefined)	1	i	86*	1	-7
Oc1c(C(c2ccco2)N2CCOCC2)sc2ncnn12 (centres undefined)	3	+	8	130	8
Cc1ccc(S(=O)(=O)OCC(=O)Nc2ccc(C(=O)O)c(O)c2)cc1	.	.	.	.	44*
O=C(Nc1cnn(C23CC4CC(CC(C4)C2)C3)c1)c1cnn2c(C(F)(F)F)cc(-c3ccco3)nc12	7	i	77*	10	-22
COc1ccc(C(C)=O)cc1COC(=O)c1ccc(OCc2c(C)noc2C)cc1	-37	i	73*	-13	-21
O=C1CC(c2ccco2)CC(O)=C1C=Nc1cc(Cl)cc(Cl)c1 (centres undefined)	52*	i	-5	54	14
CN1c2ccccc2C(O)=C(C(=S)Nc2ccc(F)c(Cl)c2)S1(=O)=O	.	i	.	-14	48*
CCOc1ccccc1NC(=O)Nc1ccc(OC)nc1	.	+	.	68	48*

Compound activity (PubChem BioAssay)
